PubChem BioAssay AID602399 (Sanford-Burnham Center for Chemical Genomics, 2012)
The campaign covered roughly 360,000 compounds. About 2,800 (0.78%) were called active. Cut-off read from the data, not from the text of the source: active = inhibition above about 26%; inactive = the rest. The sample as a whole holds a higher share of actives than the screen did.

system: Nicotinate-nucleotide adenylyltransferase NadD (Staphylococcus aureus N315); assay: S. aureus NadD enzyme activity blockers – biochemical, colorimetric, uHTS, primary screen (AID 602399); settings: purified NadD enzyme, colorimetric absorbance read-out; at 20 µM; hits give high values

Structure (SMILES) | inhibition
CCCCC(=O)Nc1c2c(nn1-c1ccc([N+](=O)[O-])cc1)CS(=O)(=O)C2 | -6.61% (inactive)
C=CC1=C(C(=O)O)N2C(=O)[C@@H](NC(=O)/C(=N/OCC(=O)O)c3csc(N)n3)[C@H]2SC1 | 94.8% (active)
COc1ccc(C(=O)OCC(=O)c2ccc(C)c(S(=O)(=O)N3CCOCC3)c2)cc1OC | -14% (inactive)
COc1cccc(-n2c(=S)sc3c(=O)n(-c4ccccc4OC)c(SCC4OCCO4)nc32)c1 | -4.72% (inactive)
S=c1[nH]nc(Nc2ccccc2)s1 | 31% (active)
COC(=O)c1cccc(N(CC(=O)NCC2CCCO2)C(=O)CCC(=O)Nc2cc(C)on2)c1 (centres undefined) | -10.6% (inactive)
c1ccc(CN2CCC(N=C3NN=C(c4ccc5c(c4)OCCO5)CS3)CC2)cc1 | 17% (inactive)
O=C(NCCc1cccc(F)c1)C1CC(O)CN1C(=O)Nc1ccccc1 (centres undefined) | 0.207% (inactive)
CCOc1ccc(CCN2C(=O)C(=O)N([C@@H](CC(C)C)CN3CCC[C@H]3CN3C(=O)C(=O)NC[C@@H]3Cc3ccccc3)C[C@@H]2CC(C)C)cc1 | 28.4% (inactive)
CCCNC(=O)c1cnc(-c2ccccc2)nc1-c1ccccc1 | -3.59% (inactive)
COc1cccc(C(O)c2nc(-c3ccc(C)c(C)c3)cs2)c1 (centres undefined) | -4.75% (inactive)
Cc1cc(OCCCC(=O)Nc2cc(S(=O)(=O)N3CCOCC3)ccc2N2CCOCC2)ccc1Cl | -12.2% (inactive)
Cc1ccc(Nc2nc(-c3sc(NC(=O)c4ccccc4)nc3C)cs2)cc1 | 36.9% (active)
O=C1CCC(C(=O)N2CCN(c3ccccc3Cl)CC2)CN1CC1CCCCC1 (centres undefined) | 5.68% (inactive)
CCCn1nnnc1NC(=O)COc1ccc(Cl)cc1C | 8.48% (inactive)
CCCCn1ccnc1C(=O)c1cccc(S(=O)(=O)N2c3ccccc3CC2C)c1 (centres undefined) | 9.25% (inactive)
COc1ccc(-c2nn(-c3ccccc3)cc2/C=N/Nc2ccccn2)cc1OC | 30.9% (active)
O=C(O)c1ccc(COCC(F)(F)F)cc1 | 57.7% (active)
CCSC1=NCCN1C(=O)c1ccc(S(=O)(=O)N(CC)CC)cc1 | 3.55% (inactive)
OC(c1ccc(F)cc1)c1ncc(-c2cccc(C(F)(F)F)c2)[nH]1 (centres undefined) | 0.456% (inactive)
Cc1cccc(C)c1-n1nnnc1C1(C)CCC(=O)N1CCOc1ccccc1 (centres undefined) | -5.82% (inactive)
O=C(O)CN(Cc1ccco1)S(=O)(=O)c1ccc(F)cc1 | -0.327% (inactive)
Cc1nc(CC(=O)NNS(=O)(=O)c2ccc(F)c(Cl)c2)cs1 | -1.28% (inactive)
C(=C\c1ccccc1)/CSc1nnc(-c2cccnc2)n1Cc1ccco1 | 14.6% (inactive)
